# From PubChem BioAssay AID1159580 (chemical genetic matrix, 2015)
# In all, about 5,500 compounds went through this assay and about 2,000 (36%) were called active. Not shown: some 18% with an inconclusive outcome. This is one part of the list. Unmarked numbers belong to inactive results. Cut-off read from the data, not from the text of the source: active = normalized growth mostly below about 0.91 (no sharp cut-off); inconclusive = no clear call, values can overlap the other calls; inactive = mostly above about 0.92.
# Assay: chemical genetic growth profiling, strain panel (AID 1159580);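 note: tested at 20 µM; growth read once vehicle control cultures reached saturation at 30 °C; 1 = growth at the plate median or of vehicle wells; lower values mean less growth of the strain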
# Settings: S. cerevisiae deletion strains, growth OD
smiles,measurement,setting,value
Oc1c(Cl)cc(Cl)cc1/C=N\NC(=S)Nc1cc(C(F)(F)F)cc(C(F)(F)F)c1,normalized growth,"locus YAR019C, strain CDC15, hits give low values",0.815 (active)
same,normalized growth,"locus YBL105C, strain PKC1, hits give low values",0.899 (active)
same,normalized growth,"locus YBR135W, strain CKS1, hits give low values",0.884 (active)
same,normalized growth,"locus YBR136W, strain MEC1, hits give low values",0.888 (active)
same,normalized growth,"locus YBR160W, strain CDC28, hits give low values",0.893 (active)
same,normalized growth,"locus YDL017W, strain CDC7, hits give low values",0.889 (active)
same,normalized growth,"locus YDL028C, strain MPS1, hits give low values",0.878 (active)
same,normalized growth,"locus YDL101C, strain DUN1, hits give low values",0.922
same,normalized growth,"locus YDL108W, strain KIN28, hits give low values",0.88 (active)
same,normalized growth,"locus YDL132W, strain cdc53, hits give low values",0.811 (active)
same,normalized growth,"locus YDL214C, strain PRR2, hits give low values",0.179 (active)
same,normalized growth,"locus YDR052C, strain DBF4, hits give low values",0.894 (active)
same,normalized growth,"locus YDR054C, strain cdc34, hits give low values",0.491 (active)
same,normalized growth,"locus YDR226W, strain ADK1, hits give low values",0.886 (active)
same,normalized growth,"locus YDR477W, strain SNF1, hits give low values",0.285 (active)
same,normalized growth,"locus YER123W, strain YCK3, hits give low values",0.158 (active)
same,normalized growth,"locus YER133W, strain GLC7, hits give low values",0.338 (active)
same,normalized growth,"locus YFL009W, strain cdc4, hits give low values",0.611 (active)
same,normalized growth,"locus YFL029C, strain CAK1, hits give low values",0.784 (active)
same,normalized growth,"locus YFR003C, strain YPI1, hits give low values",0.853 (active)
same,normalized growth,"locus YFR019W, strain FAB1, hits give low values",0.111 (active)
same,normalized growth,"locus YFR028C, strain CDC14, hits give low values",0.857 (active)
same,normalized growth,"locus YGR040W, strain KSS1, hits give low values",0.35 (active)
same,normalized growth,"locus YGR052W, strain FMP48, hits give low values",0.132 (active)
same,normalized growth,"locus YGR092W, strain DBF2, hits give low values",0.0943 (active)
same,normalized growth,"locus YHR030C, strain SLT2, hits give low values",0.126 (active)
same,normalized growth,"locus YHR079C, strain IRE1, hits give low values",0.103 (active)
same,normalized growth,"locus YHR082C, strain KSP1, hits give low values",0.151 (active)
same,normalized growth,"locus YHR205W, strain SCH9, hits give low values",0.121 (active)
same,normalized growth,"locus YIL147C, strain SLN1, hits give low values",0.887 (active)
same,normalized growth,"locus YJL095W, strain BCK1, hits give low values",0.136 (active)
same,normalized growth,"locus YJL128C, strain PBS2, hits give low values",0.905
same,normalized growth,"locus YJL157C, strain FAR1, hits give low values",0.128 (active)
same,normalized growth,"locus YJR016C, strain ILV3, hits give low values",0.722 (active)
same,normalized growth,"locus YJR066W, strain TOR1 (second series), hits give low values",0.118 (active)
same,normalized growth,"locus YJR066W, strain TOR1, hits give low values",0.119 (active)
same,normalized growth,"locus YKL048C, strain ELM1, hits give low values",0.166 (active)
same,normalized growth,"locus YKL067W, strain YNK1, hits give low values",0.137 (active)
same,normalized growth,"locus YKL101W, strain HSL1, hits give low values",0.12 (active)
same,normalized growth,"locus YKL193C, strain SDS22, hits give low values",0.858 (active)
same,normalized growth,"locus YKL203C, strain TOR2, hits give low values",0.132 (active)
same,normalized growth,"locus YLR113W, strain HOG1, hits give low values",0.171 (active)
same,normalized growth,"locus YLR133W, strain CKI1, hits give low values",0.12 (active)
same,normalized growth,"locus YLR403W, strain SFP1, hits give low values",0.159 (active)
same,normalized growth,"locus YML070W, strain DAK1, hits give low values",0.116 (active)
same,normalized growth,"locus YMR001C, strain CDC5, hits give low values",0.805 (active)
same,normalized growth,"locus YMR205C, strain PFK2 (second series), hits give low values",0.157 (active)
same,normalized growth,"locus YMR277W, strain FCP1, hits give low values",0.811 (active)
same,normalized growth,"locus YNL006W, strain LST8, hits give low values",0.673 (active)
same,normalized growth,"locus YNL020C, strain ARK1, hits give low values",0.117 (active)
same,normalized growth,"locus YNL161W, strain CBK1, hits give low values",0.789 (active)
same,normalized growth,"locus YNL183C, strain NPR1, hits give low values",0.245 (active)
same,normalized growth,"locus YNL207W, strain RIO2, hits give low values",0.858 (active)
same,normalized growth,"locus YNL222W, strain SSU72, hits give low values",0.885 (active)
same,normalized growth,"locus YNL307C, strain MCK1 (second series), hits give low values",0.114 (active)
same,normalized growth,"locus YOL078W, strain AVO1, hits give low values",0.856 (active)
same,normalized growth,"locus YOL136C, strain PFK27, hits give low values",0.139 (active)
same,normalized growth,"locus YOR061W, strain CKA2, hits give low values",0.114 (active)
same,normalized growth,"locus YOR119C, strain RIO1, hits give low values",0.217 (active)
same,normalized growth,"locus YOR231W, strain MKK1, hits give low values",0.128 (active)
same,normalized growth,"locus YOR329C, strain SCD5, hits give low values",0.56 (active)
same,normalized growth,"locus YPL031C, strain PHO85, hits give low values",0.163 (active)
same,normalized growth,"locus YPL153C, strain RAD53, hits give low values",0.171 (active)
same,normalized growth,"locus YPL204W, strain HRR25, hits give low values",0.121 (active)
same,normalized growth,"locus YPL209C, strain IPL1, hits give low values",0.891 (active)
same,normalized growth,"locus YPL256C, strain CLN2, hits give low values",0.158 (active)
same,normalized growth,"locus YPR025C, strain CCL1, hits give low values",0.893 (active)
same,normalized growth,"locus YPR106W, strain ISR1, hits give low values",0.922
same,normalized growth,"locus YPR111W, strain DBF20, hits give low values",0.905
same,normalized growth,"strain NNK1, hits give low values",0.272 (active)
same,normalized growth,"strain TSCII, hits give low values",0.621 (active)
